What all share (assay): Primary Screen for Target Class Profiling of Small Molecule Inhibitors of Methyltransferases
For test [1], the target named is Catechol O-methyltransferase (Homo sapiens) (UniProt P21964). Particulars: purified enzyme, MTase-Glo SAH luminescence; activity change, negative = inhibition: at 40 µM, stronger effect = lower value; outcome: 40 uM. The text has this: (§1) PI: Matthew D. Hall Ph.D. and Quinlin M. Hanson Ph.D.
(§2) National Center for Advancing Translational Sciences (NCATS)
(§3) National Institute of Health (NIH), Rockville, MD
(§4) Target class profiling (TCP) is a chemical biology approach amenable to investigating understudied biological targets. TCP is achieved by developing a generalizable assay platform and applying it to screen a curated set of compound libraries against representative members of a target class. Small molecule methyltransferases (SMMTase) are a subclass of methyltransferase that act on metabolites to modulate signaling pathways, metabolize xenobiotics, or balance the available methyl pool. We screened four curated libraries totaling 27,574 unique compounds against the SMMTases nicotinamide N-methyltransferase (NNMT), phenylethanolamine N-methyltransferase (PNMT), histamine N-methyltransferase (HNMT), glycine N-methyltransferase (GNMT), catechol O-methyltransferase (COMT), and guanidinoacetate N-methyltransferase (GAMT). The data generated by this TCP can be leveraged for informed tool molecule development. For example, in the associated publication we identified a chemotype of HNMT-selective inhibitors. Additionally, we identified a putative SMMTase-selective inhibitor with potential as a tool molecule for studying broader methyltransferase biology.
(§5) High-through put screening assays were developed at the National Center for Advancing Translational Science (NCATS) for the enzymes NNMT, PNMT, HNMT, GNMT, COMT, and GAMT. Enzymatic activity was measured as a function of SAM cofactor conversion using the MTase Glo kit (Promega) for all enzymes. All assays were performed in 1536-well format with substrates and SAM concentrations at KM values. Enzyme concentration and assay timing were optimized for 10-20% SAM conversion. Initial screening of 27,574 compounds was done as single-point assays using the highest compound concentration (40 uM). […] These compounds were replated in 11-point dose response and assayed against NNMT, PNMT, HNMT, GNMT, COMT, GAMT, and a counter-assay. The IC50 and efficacy (maximal response) values were determined for each dose-response curve. These values are also accounted for in the area under the curve (AUC) values.
(§6) PROTOCOL TABLE (as described by Inglese J, Shamu CE and Guy RK. 2007)
(§7) SEQUENCE No. (e.g., 1, 2, 3, etc.); […] (e.g., Cells, Incubation, Reagent, etc.); VALUE; DESCRIPTION.
(§8) 1; Reagent; 2 uL; SMMTase Enzyme (2x) in reaction buffer, columns 1- 48.
(§9) 2; Reagent; 1 uL; SAM (4x) in reaction buffer, columns 1-48.
(§10) 3; Controls; 23 nL; DMSO in column 4; sinefungin in DMSO (0 uM - 40 uM) in 7-point 1:2 dilution series (n = 2) in column 2.
(§11) 4; Compounds; 23 nL; Columns 5-48.
(§12) 5; Reagent; 1 uL; Substrate (4x) in reaction buffer, columns 2-48.
(§13) 6; Time; 20-30 min; Incubation.
(§14) 7; Reagent; 1 uL; MTase-Glo reagent (5X), columns 1-48.
(§15) 8; Time; 30 min; Incubation.
(§16) 9; Reagent; 5 uL; MTase-Glo Detection reagent, columns 1-48.
(§17) 10; Time; 30 min; Incubation, luminescence evolution.
(§18) 11; Detection; Luminescence; ViewLux uHTS Microplate Imager (PerkinElmer).
(§19) NOTES (numbers refer to Sequence numbers above)
(§20) 1, 2, 5. White Medium Binding Greiner 1536-well plates (Cat #789175-F, Greiner Bio-One, Monroe, NC); Reaction buffer: 50 mM Tris, pH 8.0, 3 mM MgCl2, 1 mM EDTA, 50 mM NaCl, 1 mM DTT, and 0.1 mg/mL BSA. Evaporation was prevented by covering assay plates with metal lids containing holes to allow gas diffusion.
(§21) 1. Six SMMTase were profiled: HNMT, GNMT, PNMT, COMT, NNMT, GAMT
(§22) 5. The corresponding substrate was used for each enzyme: HNMT - 5.3 uM Histamine; GNMT - >500 uM Glycine; PNMT - 16.2 uM Norephinephrine; COMT - 13.7 uM Norephinephrine; NNMT - 3.8 uM Nicotinamide; GAMT - 2.5 uM Guanidinoacetate.6, 8, 10. Room temperature
(§23) 6. Final reaction conditions: 10 nM COMT, 5 uM SAM, 15 uM norepinephrine, 50 mM Tris, pH 8.0, 3 mM MgCl2, 1 mM EDTA, 50 mM NaCl, 1 mM DTT, and 0.1 mg/mL BSA; refer to tables 2 and S1 for specific timing.
8. […]

Test [2] deals with Glycine N-methyltransferase (Homo sapiens) (UniProt Q14749). As to conditions: purified enzyme, MTase-Glo SAH luminescence; measured here: GNMT inhibition; at 40 µM; stronger effect = lower value.
Excerpt: as §1, §2, §3, §4, §5, §6, §7, §8, §9, §10, §11, §12, §13, §14, §15, §16, §17, §18, §19, §20, §21, §22, §23
8. […]

The target of test [3] is Guanidinoacetate N-methyltransferase (Homo sapiens) (UniProt Q14353). Particulars: purified enzyme, MTase-Glo SAH luminescence; measured here: GAMT inhibition; at 40 µM; stronger effect = lower value.
Excerpt: as §1, §2, §3, §4, §5, §6, §7, §8, §9, §10, §11, §12, §13, §14, §15, §16, §17, §18, §19, §20, §21, §22, §23
8. […]

The target in test [4] is Histamine N-methyltransferase (Homo sapiens) (UniProt P50135). Particulars: purified enzyme, MTase-Glo SAH luminescence; measured here: HNMT inhibition; at 40 µM; stronger effect = lower value.
Excerpt: as §1, §2, §3, §4, §5, §6, §7, §8, §9, §10, §11, §12, §13, §14, §15, §16, §17, §18, §19, §20, §21, §22, §23
8. […]

Test [5] has as its target Nicotinamide N-methyltransferase (Homo sapiens) (UniProt P40261). Particulars: purified enzyme, MTase-Glo SAH luminescence; measured here: NNMT inhibition; at 40 µM; stronger effect = lower value.
Excerpt: as §1, §2, §3, §4, §5, §6, §7, §8, §9, §10, §11, §12, §13, §14, §15, §16, §17, §18, §19, §20, §21, §22, §23
8. […]

The target in test [6] is Phenylethanolamine N-methyltransferase (Homo sapiens) (UniProt P11086). As to conditions: purified enzyme, MTase-Glo SAH luminescence; measured here: PNMT inhibition; at 40 µM; stronger effect = lower value.
Excerpt: as §1, §2, §3, §4, §5, §6, §7, §8, §9, §10, §11, §12, §13, §14, §15, §16, §17, §18, §19, §20, §21, §22, §23
8. […]

Consider 13 molecules from PubChem BioAssay AID1745853 (National Center for Advancing Translational Sciences (NCATS), 2022).

Structures are written as SMILES. Among all 25,000 compounds or so, about 970 (3.9%) were called active. Inconclusive results (about 8%) are left out. The sample holds actives, similar compounds and a random draw of the others, so the mix is not that of the screen. The rule behind the calls is not given here.
% is set by controls: 0 for no effect and ±100 for the full control effect.

Chain of Glycine N-methyltransferase (Homo sapiens) (Q14749 whole entry, looked up): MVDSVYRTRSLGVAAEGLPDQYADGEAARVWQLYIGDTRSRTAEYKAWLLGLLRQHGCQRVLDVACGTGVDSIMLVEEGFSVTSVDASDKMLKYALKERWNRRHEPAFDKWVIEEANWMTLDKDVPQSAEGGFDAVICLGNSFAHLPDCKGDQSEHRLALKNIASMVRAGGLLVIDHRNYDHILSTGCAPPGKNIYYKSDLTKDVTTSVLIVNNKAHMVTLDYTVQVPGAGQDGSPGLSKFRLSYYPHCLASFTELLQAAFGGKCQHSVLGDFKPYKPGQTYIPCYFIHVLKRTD
Chain of Catechol O-methyltransferase (Homo sapiens) (P21964 whole entry, looked up): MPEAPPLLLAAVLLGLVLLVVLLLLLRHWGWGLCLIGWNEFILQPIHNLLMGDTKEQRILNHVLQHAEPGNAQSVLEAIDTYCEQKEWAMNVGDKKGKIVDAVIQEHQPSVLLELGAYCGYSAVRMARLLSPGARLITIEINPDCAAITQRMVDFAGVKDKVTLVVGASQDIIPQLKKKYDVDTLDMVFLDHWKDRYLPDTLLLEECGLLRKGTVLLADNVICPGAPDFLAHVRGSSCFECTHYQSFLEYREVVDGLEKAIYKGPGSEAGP
Chain of Phenylethanolamine N-methyltransferase (Homo sapiens) (P11086 whole entry, looked up): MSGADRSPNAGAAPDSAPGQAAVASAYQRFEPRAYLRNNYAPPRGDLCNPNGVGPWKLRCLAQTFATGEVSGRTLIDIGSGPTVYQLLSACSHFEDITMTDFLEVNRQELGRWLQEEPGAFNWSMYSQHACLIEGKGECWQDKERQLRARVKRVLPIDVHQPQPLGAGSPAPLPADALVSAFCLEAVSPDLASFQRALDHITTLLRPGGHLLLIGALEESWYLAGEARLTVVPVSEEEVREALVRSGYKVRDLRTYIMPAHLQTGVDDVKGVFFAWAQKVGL
Chain of Nicotinamide N-methyltransferase (Homo sapiens) (P40261 whole entry, looked up): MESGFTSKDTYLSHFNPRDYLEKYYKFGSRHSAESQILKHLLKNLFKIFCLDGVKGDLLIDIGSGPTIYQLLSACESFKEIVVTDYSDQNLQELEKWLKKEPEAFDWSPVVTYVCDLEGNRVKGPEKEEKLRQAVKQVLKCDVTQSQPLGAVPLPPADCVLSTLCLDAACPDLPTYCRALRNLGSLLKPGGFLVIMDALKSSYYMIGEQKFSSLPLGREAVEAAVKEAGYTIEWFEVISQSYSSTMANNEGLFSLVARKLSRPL
Chain of Histamine N-methyltransferase (Homo sapiens) (P50135 whole entry, looked up): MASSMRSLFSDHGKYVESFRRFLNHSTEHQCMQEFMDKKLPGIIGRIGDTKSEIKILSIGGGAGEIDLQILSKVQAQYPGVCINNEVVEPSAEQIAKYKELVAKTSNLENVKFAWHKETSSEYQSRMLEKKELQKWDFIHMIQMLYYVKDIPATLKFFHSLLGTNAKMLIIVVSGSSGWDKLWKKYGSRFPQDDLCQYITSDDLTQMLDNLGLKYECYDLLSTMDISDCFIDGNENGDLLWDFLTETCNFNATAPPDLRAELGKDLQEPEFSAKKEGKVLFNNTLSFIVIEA

With `Cc1ccc(Cn2c(=O)c3ccc(C(=O)NC(C)C)cc3n3c(=O)n(Cc4cccc(F)c4)nc23)cc1`, the activity change, negative = inhibition in test [1] is 6.38% (inactive); in test [2], 4.35%; in test [3] it was 1.49%; in test [4], 7.79%; in test [5] it was 5.05%; in test [6] it was 6.91%.

On to `CCC(C)(C)NC(=O)c1cccc2c1CCN2C(=O)Nc1ccc(C)cc1`, for which the activity change, negative = inhibition in test [1] is -3.57% (inactive); in test [2] it was -1.49%; in test [3] it was -2.95%; in test [4], 1.94%; in test [5] it was -7.5%; in test [6], -2.44%.

With `CC(C)Cn1c(=O)c2ccccc2n2c(=O)n(Cc3ccccc3Cl)nc12`, the activity change, negative = inhibition is 3.16% (inactive) in test [1]; 2.72% in test [2]; 1.02% in test [3]; 6.97% in test [4]; -2.52% in test [5]; 3.52% in test [6].

Take `Cc1nn(-c2ccccc2)c2c1C(C)N(C1CCN(C(=O)NC3CCCC3)C1)C2=O` (stereo not drawn): the activity change, negative = inhibition in test [1] was -10.5% (inactive); in test [2] it was -9.42%; in test [3], -11.7%; in test [4] it was -6.3%; in test [5], -12.4%; in test [6], -12%.

As to `CN(C)CCN(C)[C@H]1[C@@H]2OC[C@@H](O2)[C@@H](NCc2ccc(N(C)C)cc2)[C@@H]1O`, the activity change, negative = inhibition was 2.76% (inactive) in test [1]; 0.488% in test [2]; 1.19% in test [3]; 0.035% in test [4]; -5% in test [5]; 0.902% in test [6].

Turning to `COc1c(C)c(OCC=C(C)C)cc2c1C(=O)NC2=O`, the activity change, negative = inhibition in test [1] was 2.98% (inactive); in test [2], 1.17%; in test [3] it was 8.39%; in test [4], 6.71%; in test [5] it was -18%; in test [6], -15.7%.

Regarding `CN(C)[C@@H]1C(=O)C(C(N)=O)=C(O)[C@@]2(O)C(=O)C3=C(O)c4c(O)ccc(Cl)c4[C@@H](O)[C@H]3C[C@@H]12`, the activity change, negative = inhibition in test [1] is -74.5% (active); in test [2] it was -24.2%; in test [3], 6.87%; in test [4] it was 3.22%; in test [5], -8.53%; in test [6] it was -5.78%.

For the molecule `O=C(NCC1CCCCC1)c1cc(-c2cc(Cl)cc(Cl)c2)c2nncn2n1`, the activity change, negative = inhibition is -5.12% (inactive) in test [1]; -8.77% in test [2]; -5.46% in test [3]; -7.54% in test [4]; -13.3% in test [5]; -2.36% in test [6].

Turning to `CN(CC(=O)N1CCC2(CCNCC2)CC1)Cc1cccnc1`, the activity change, negative = inhibition in test [1] was -5.94% (inactive); in test [2] it was -3.63%; in test [3], -4.3%; in test [4] it was -5.87%; in test [5] it was -4.19%; in test [6], -3.85%.

In the case of `O=C(C1CCCC1)N1CCCC(c2noc(COc3ccccc3)n2)C1` (stereo not drawn), the activity change, negative = inhibition was -7.8% (inactive) in test [1]; -8.83% in test [2]; -9.57% in test [3]; -5.83% in test [4]; -18.3% in test [5]; -10.2% in test [6].

With `Cc1cc2c(cc3n2CC(C)(C(=O)NC2CCCCCC2)N(Cc2cccs2)C3=O)o1` (stereo not drawn), the activity change, negative = inhibition in test [1] is -1.18% (inactive); in test [2], -9.3%; in test [3], 4.66%; in test [4] it was -6.23%; in test [5], -21%; in test [6], -2.94%.

As to `COc1ccc(NC(=O)c2ccc(-c3ccc(C(N)=O)cc3C)cc2)cc1N1CCN(C)CC1`, the activity change, negative = inhibition in test [1] was 0.282% (inactive); in test [2], -7.07%; in test [3], 2.94%; in test [4], -26%; in test [5] it was -29.8%; in test [6], -2.08%.

Consider `C=C1C(=O)O[C@@H]2C[C@@]3(C)CCCC(=C)[C@]3(O)C[C@H]12`, for which the activity change, negative = inhibition in test [1] was 6.75% (inactive); in test [2] it was 1.89%; in test [3] it was 5.34%; in test [4], 6.01%; in test [5] it was -3.59%; in test [6], 7.18%.
